Reference: PubChem BioAssay (NCI)
Compounds without any hit were thinned out: in the full panel of roughly 83,000, 20% have a hit.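 Assay: single dose, 48 h. Readout: percent growth (0 = no net growth; negative = cell death). Active: <10.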 Values without a mark were called inactive. The source made the active and inactive calls.

Test system: OVCAR-5 ovarian
Test: NCI-60 one-dose screen, 48 h (100 = growth as untreated, 0 = no growth, -100 = all killed)
Conditions: 10 µM unless noted

Row | SMILES | growth
1 | CN1CCN(CCCNC(=O)c2c3c(n4ccccc24)C(=O)c2ncccc2C3=O)CC1 | 39.4%
2 | CN1CCN(CC(=O)N(C)c2ccc(N=C(c3ccccc3)c3c(O)[nH]c4ccc([N+](=O)[O-])cc34)cc2)CC1 | 122%
3 | CCCCCCCCNc1ncnc2c1ncn2Cc1nnc2c3ccccc3c(Cl)nn12 | 102%
4 | CC/C(=C(/c1ccc(Cl)cc1)c1ccc(OCCCN(C)C)cc1)c1ccc(OC)cc1 | 73.5%
5 | CCN(CC)CCCNC(=O)c1c2c(n3ccccc13)C(=O)c1ncccc1C2=O | -8.93% (active)
6 | CCCn1cnc2c(c1=N)C(c1ccc(Cl)cc1)c1sc3c(F)cccc3c1O2 (configuration not stated) | 81.6%
7 | Cc1ccc(C23CCC(=O)N2CCc2cncn23)cc1 (configuration not stated) | 96.3%
8 | O=C(COc1ccc(/C=C2\Oc3ccccc3C2=O)cc1)Nc1nccs1 | 91.8%
9 | Cc1c(C(=O)C(SC(=S)N2CCOCC2)SC(=S)N2CCOCC2)nnn1-c1ccc([N+](=O)[O-])cc1 | 102%
10 | O=[N+]([O-])c1ccc(Oc2cccc3c(Oc4ccc([N+](=O)[O-])cc4[N+](=O)[O-])cccc23)c([N+](=O)[O-])c1 | 109%
11 | CN(C)CCOc1ccc(/C(=C(/CCCCCCCCCC[P+](c2ccccc2)(c2ccccc2)c2ccccc2)c2ccccc2)c2ccccc2)cc1 | -97.2% (active)
12 | CC1(C)CC[C@]2(CO)CC[C@]3(C)C(=CC[C@@H]4[C@@]5(C)CCNCC(C)(C)[C@@H]5CC[C@]43C)[C@@H]2C1 | 81.8%
